PubChem BioAssay (NCATS)
Results filed as inconclusive are left out. Unmarked numbers belong to inactive results. The source made the active and inactive calls. Calls come from the whole dose curve; as a rule, active = well fitted inhibition curve with a large enough effect; inconclusive = small, poorly fitted or top-dose-only effect; inactive = no such curve, though single readings can be large or run the other way.

What follows are molecules tested on Zika virus NS2B-NS3 protease (linked construct) (assay: Primary screen NINDS Rhodamine qHTS for Zika virus inhibitors (AID 1347160; note: nearly all actives have a fitted effect of over 55% in size)). Settings: purified NS2B-NS3 protease, Rhodamine110 substrate fluorescence; series mostly up to 57.1 µM; activity change, negative = inhibition: at the top concentration.
Procedure, shortened: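 Each compound, titrated, sat 15 min with 25 nM linked protease before 1.5 microM Rhodamine110 substrate went in. Fluorescence gain over the next 15 min, in pH 8.0 Tris with Tween 20, gave Hill-fitted curves.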
% is set by controls: 0 for no effect and ±100 for the full control effect.

SMILES	outcome	activity change, negative = inhibition
O=C(/C=C/c1ccc(O)cc1)N[C@@H](Cc1ccc(O)cc1)C(=O)O	inactive [at 33.1 µM]	
CC1CCC2(C(=O)O)CCC3(C)C(=CCC4C5(C)CCC(O)C(C)(CO)C5CCC43C)C2C1(C)O (centres undefined)		-2.54% [at 33.1 µM]
CC1C(OC(=O)c2ccccc2)C(O)C2C(C(=O)O)=COC(OC3OC(CO)C(O)C(O)C3O)C12 (centres undefined)	inactive [at 33.1 µM]	
C/C=C/C=C/[C@@H]1O[C@](O)([C@H](CC)C(=O)NC/C=C/C=C(\C)[C@@H](OC)[C@@H](C)C2OC(/C=C/C=C/C=C(\C)C(=O)c3c(O)cc[nH]c3=O)[C@H](O)[C@@H]2O)[C@H](O)[C@H](O)C1(C)C (some centres undefined)	inactive [at 15.1 µM]	
C(#Cc1nc2ncccc2nc1OCCN1CCCC1)c1ccccc1		22.9%
CC(C)CCC[C@@H](C)[C@H]1CC[C@H]2[C@@H]3CC(=O)[C@H]4C[C@@H](O)CC[C@]4(C)[C@H]3CC[C@]12C		-21.1%
Cc1cc(O)c(-c2ccc([C@@H](C)CN(C)C)cc2)c2c1[nH]c(=O)c1sccc12		17.9%
C=C1CCCC2(C)CC3(OC)OC(=O)C(C)=C3CC12 (centres undefined)	inactive	
C=C1CCC2C(C)(C(=O)O)CCCC2(C)C1CC/C(=C\CO)CO (centres undefined)	inactive [at 33.1 µM]	
C[C@@H]1O[C@@H](OC[C@H]2O[C@@H](OC(CCCCc3ccc(O)cc3)CCc3ccc(O)cc3)[C@H](O)[C@@H](O)[C@@H]2O)[C@H](O)[C@H](O)[C@H]1O (some centres undefined)		-6.55% [at 15.1 µM]
CCC[C@@H]1O[C@@H]2C[C@H]3[C@@H]4CCC5=CC(=O)C=C[C@]5(C)[C@H]4[C@@H](O)C[C@]3(C)[C@]2(C(=O)CO)O1		-0.269%
COc1ccccc1Oc1ccc(N(Cc2cccnc2)S(=O)(=O)CC(F)(F)F)cc1		22.3%
C=C(C(=O)O)C1CC2=C(C)CCCC2(C)C[C@@H]1O (some centres undefined)		-13.5%
CC1(C)CCCC2(C)C=C(C(=O)O)C(O)CC12 (centres undefined)		14.2%
COc1cc([C@H]2c3cc(O)c(OC)cc3C[C@@H](CO[C@@H]3O[C@H](CO)[C@@H](O)[C@H](O)[C@H]3O)[C@@H]2CO)ccc1O		-12.8% [at 33.1 µM]
CC(C)(O)/C=C/C1=CC(=O)[C@@](C)(O)C[C@H]1O		-0.292%
C[C@H](NC(=O)CCc1nc2ccccc2c(=O)[nH]1)c1ccccc1	inactive	
CC1(C)CCC[C@@]2(C)C1[C@H](OC(=O)/C=C/C=C/C(=O)O)C=C1COC(=O)[C@@]12O (some centres undefined)		-1.9% [at 33.1 µM]
C=C(C)C(=O)OC1CC2(C)OC(=CC2=O)C(=C)CC2OC(=O)C(COC)C12 (centres undefined)		-6.82% [at 33.1 µM]
CC[C@]1(O)CC2CN(CCc3c([nH]c4ccccc34)[C@@](C(=O)OC)(c3cc4c(cc3OC)N(C=O)[C@H]3[C@@](O)(C(=O)OC)[C@H](OC(C)=O)[C@]5(CC)C=CCN6CC[C@]43[C@@H]65)C2)C1 (some centres undefined)		71.8% [at 33.1 µM]

SMILES	outcome	activity change, negative = inhibition
Cc1cc(C(N)=O)ccc1-n1c(CCC(=O)O)ccc1-c1ccc(-n2ccnc2)cc1		-18.2%
C=C1CN(Cc2ccc(C(=O)Nc3ccccc3N)cc2)C(=O)c2ccccc21		-0.162%
C/C=C/c1ccc2c(c1)[C@@H](C)[C@H](c1ccc(O)cc1)O2		2.87%
COc1ccc(/C=C/C(=O)O[C@@H]2[C@@H](O)[C@@H](O)[C@H](O[C@@H]3C=C(CO)[C@H]4[C@H](O[C@@H]5O[C@H](CO)[C@@H](O)[C@H](O)[C@H]5O)OC=C[C@H]43)O[C@H]2C)cc1O		-21.6% [at 15.1 µM]
CC(C)=CCC/C(C)=C/CO[C@@H]1O[C@H](CO)[C@@H](OC(=O)/C=C/c2ccc(O)cc2)[C@H](O[C@@H]2O[C@@H](C)[C@H](O)[C@@H](O)[C@H]2O)[C@H]1O		-5.05% [at 15.1 µM]
CC(C)=C/C=C\[C@H](C)[C@H]1CC[C@]2(C)C[C@@H]3C(C)=CC(=O)C3/C(CO)=C\C[C@@H]12 (some centres undefined)		-14% [at 33.1 µM]
C=C1C(=O)OC2/C=C(\CO)CC/C=C(\C=O)CC(OC(=O)CC(C)C)C12 (centres undefined)		7.51% [at 33.1 µM]
C[C@@H]1CCC/C=C/[C@H]2CC(=O)C[C@@H]2[C@@H](O)/C=C/C(=O)O1		-16.2%
Cn1c2ccc(F)cc2c2c(C(=O)N3CCCC3)cn(-c3ccccc3)c(=O)c21		7.84%
Cc1cc(N2CCN([C@@H]3CN[C@H](C(=O)N4CCSC4)C3)CC2)n(-c2ccccc2)n1		-17.4%
O=C(O)C1CN(Cc2ccc(-c3nc4cc(Cc5ccccc5F)ccc4s3)c(F)c2)C1		-8.39% [at 10.7 µM]
COc1ccc(Oc2cc(C)c(-c3csc(NC(=O)c4ccncc4)n3)c(C)c2)cc1		-5.62%
COc1ncc2cc(C(=O)Nc3cc(C(=O)NCc4cccc(Cl)c4)ccc3Cl)c(=O)[nH]c2n1		-5.97%
COC(=O)C(C)C1CCC2(C)C(=O)C=CC(C)(O)C2C1O (centres undefined)		-14.5%
C=C1CCC2C(C)(C)CCC[C@]2(C)[C@H]1C/C=C(\CO)C(=O)C(=O)O (some centres undefined)		-8.84% [at 33.1 µM]
CC(C)(C#N)c1ccc(N2C(=O)OCc3cnc4ccc(-c5cnc6ccccc6c5)cc4c32)cc1		6.42%
C[C@H]1CC[C@@]2(OC1)O[C@H]1CC3C4CC[C@H]5C[C@@H](O)[C@H](O)C[C@]5(C)C4=CC(=O)[C@]3(C)[C@H]1[C@@H]2C (some centres undefined)		-16.6% [at 33.1 µM]
C=C(C)C1Cc2cc(C(=O)OC3OC(CO)C(O)C(O)C3O)ccc2O1 (centres undefined)		-16.7% [at 33.1 µM]
CN1c2ccccc2C(=O)N2CCC3c4ccccc4NC3C21 (centres undefined)	inactive [at 33.1 µM]	
